From PubChem BioAssay (Tox21)
“And” between values parts separate entries of the source, which are not always exact repeats. Identical values can stand only once. Values without a mark were called inactive. Records with an inconclusive call do not appear. A call without a number means that no potency is given here. The source made the active and inactive calls. Unless noted, calls come from the whole dose curve; as a rule, active = well fitted curve in the direction sought with a large enough effect in the repeat runs; inconclusive = weak or mixed curves; inactive = no such curve, though single readings can be large; an effect the other way counts as inactive or inconclusive.

Tests used:
[1] = qHTS assay for small molecules that induce genotoxicity in human embryonic kidney cells expressing luciferase-tagged ATAD5 (AID 651632); note: nearly all actives have a fitted effect of over 15% in size
In short: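 Cells were seeded at 2,000 per well, dosed with compound, and incubated 16 hr at 37C in 5% CO2. Luciferase activity was then quantified after a 30 min room-temperature incubation with Amplite.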

[2] = qHTS assay for small molecule agonists of the p53 signaling pathway - cell viability (AID 651633; calls by dose curve; note: nearly all actives have a fitted effect of over 30% in size; note: potency is the fitted concentration of half-maximal effect)
In short: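 Viability counter-read: CellTiter-Glo luminescence (30 min, room temperature) in the same p53RE-bla plates. These plates had been exposed to compounds for 16 h at 37 C.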

[3] = qHTS assay for small molecules that induce genotoxicity in human embryonic kidney cells expressing luciferase-tagged ATAD5 - cell viability (AID 651634; calls by dose curve; note: nearly all actives have a fitted effect of over 25% in size; note: potency is the fitted concentration of half-maximal effect)
In short: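 Cells (HEK293T, luciferase-tagged ATAD5) are seeded at 2,000 per well, dosed with compound or DMSO vehicle, and incubated 15.5 hr at 37C and 5% CO2. CellTiter-Fluor is added for 30 min before fluorescence is measured.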

[4] = qHTS assay for small molecule disruptors of the mitochondrial membrane potential - cell viability (AID 720634; calls by dose curve; note: nearly all actives have a fitted effect of over 20% in size; note: potency is the fitted concentration of half-maximal effect)
In short: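 Cytotoxicity was measured by ATP quantitation in HepG2 wells that had first been treated with compound for 1 hr and stained with m-MPI dye; CellTiter-Glo incubation was 30 min at room temperature.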

[5] = qHTS assay to test for compound auto fluorescence at 590 nm (red) in HepG2 cells (AID 720674)
In short: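 1 hr compound incubation on HepG2 cells, 37 C, 5% CO2; plate read ex 540 nm / em 590 nm; intensities reported as Rose Bengal sodium equivalents.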

[6] = qHTS assay to test for compound auto fluorescence at 460 nm (blue) in HEK293 cells (AID 720678)
In short: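 HEK293 cells (2,000 per well, medium with 10% dialyzed FBS) attached for 4-5 hr at 37C, then received compound and stood overnight at 37C, 5% CO2. Blue fluorescence was read at Ex/Em 405/460 nm and expressed relative to triamterene.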

[7] = qHTS assay to test for compound auto fluorescence at 590 nm (red) in HEK293 cells (AID 720679)
In short: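 HEK293 cells (2,000/well, medium with 10% dialyzed FBS) attached for 4-5 hr at 37C, received 23 nL compound and were incubated overnight at 37C, 5% CO2. Red fluorescence was then read at 540/590nm Ex/Em, referenced to Rose Bengal sodium.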

[8] = qHTS assay to test for compound auto fluorescence at 535 nm (green) in HEK293 cells (AID 720680)
[9] = qHTS assay to test for compound auto fluorescence at 460 nm (blue) in HEK293 cell free culture (AID 720681)
In short: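 Blue fluorescence (Ex 405/Em 460 nm, triamterene-equivalent) was read immediately after pin transfer of compound or DMSO into medium (DMEM, 10% FBS) without cells.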

[10] = qHTS assay to test for compound auto fluorescence at 535 nm (green) in HEK293 cell free culture (AID 720682)
In short: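 Cell-free medium (DMEM, 10% FBS) receives compound or DMSO by pintool. Plate read directly at Ex 485/Em 535 nm. Signal converted to fluorescein equivalency.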

[11] = qHTS assay to test for compound auto fluorescence at 590 nm (red) in HEK293 cell free culture (AID 720683)
In short: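 Red-channel autofluorescence of compounds in culture medium (DMEM, 10% FBS), no cells, measured at 540/590 nm. Rose Bengal sodium is the reference fluorophore for equivalence.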

[12] = qHTS assay to test for compound auto fluorescence at 590 nm (red) in HepG2 cell free culture (AID 720684)
In short: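 No cells present: MEM + 10% FBS only. Compound pinned in, red label read (540/590 nm). Activity = fluorescence equivalent to Rose Bengal sodium.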

[13] = qHTS assay to test for compound auto fluorescence at 460 nm (blue) in HepG2 cell free culture (AID 720685)
In short: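 Cell-free plates of MEM plus 10% FBS received 23 nL compound or DMSO vehicle; blue-channel (405/460 nm) intensity scored against triamterene as reference fluorophore.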

[14] = qHTS assay to test for compound auto fluorescence at 535 nm (green) in HepG2 cell free culture (AID 720686)
[15] = qHTS assay to test for compound auto fluorescence at 460 nm (blue) in HepG2 cells (AID 720687)
In short: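 Blue-channel autofluorescence (Ex/Em 405/460 nm, triamterene-equivalent) was measured after 1 hr compound exposure at 37 C, 5% CO2. Cells were HepG2, plated overnight at 37 C in MEM plus 10% FBS.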

[16] = qHTS assay to test for compound auto fluorescence at 535 nm (green) in HepG2 cells (AID 720675)
[17] = target: Glucocorticoid receptor (Homo sapiens) (UniProt P04150); assay: qHTS assay to identify small molecule agonists of the glucocorticoid receptor (GR) signaling pathway (AID 720691; active = well fitted activation curve with a large enough effect in the signal ratio in the repeat runs, not every such curve was filed as active; the % refers to the signal ratio)
In short: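 Steps: seed GR-bla HeLa cells, incubate 4 h at 37 C/5% CO2; pin-transfer DMSO-dissolved compounds; incubate 18 h at 37 C; add LiveBLAzer B/G FRET substrate; after 2 h at room temperature, measure fluorescence.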

[18] = target: Glucocorticoid receptor (Homo sapiens) (UniProt P04150); assay: qHTS assay to identify small molecule antagonists of the glucocorticoid receptor (GR) signaling pathway (AID 720692; active = well fitted inhibition curve with a large enough effect in the signal ratio in the repeat runs, not every such curve was filed as active; the % refers to the signal ratio)
In short: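 Antagonism was scored as loss of dexamethasone-driven (5 nM final) reporter signal in HeLa cells bearing a glucocorticoid response element–beta-lactamase construct, after 18 h compound exposure at 37 C and 2 h FRET substrate loading.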

Chain of Glucocorticoid receptor (Homo sapiens) (P04150 whole entry, looked up): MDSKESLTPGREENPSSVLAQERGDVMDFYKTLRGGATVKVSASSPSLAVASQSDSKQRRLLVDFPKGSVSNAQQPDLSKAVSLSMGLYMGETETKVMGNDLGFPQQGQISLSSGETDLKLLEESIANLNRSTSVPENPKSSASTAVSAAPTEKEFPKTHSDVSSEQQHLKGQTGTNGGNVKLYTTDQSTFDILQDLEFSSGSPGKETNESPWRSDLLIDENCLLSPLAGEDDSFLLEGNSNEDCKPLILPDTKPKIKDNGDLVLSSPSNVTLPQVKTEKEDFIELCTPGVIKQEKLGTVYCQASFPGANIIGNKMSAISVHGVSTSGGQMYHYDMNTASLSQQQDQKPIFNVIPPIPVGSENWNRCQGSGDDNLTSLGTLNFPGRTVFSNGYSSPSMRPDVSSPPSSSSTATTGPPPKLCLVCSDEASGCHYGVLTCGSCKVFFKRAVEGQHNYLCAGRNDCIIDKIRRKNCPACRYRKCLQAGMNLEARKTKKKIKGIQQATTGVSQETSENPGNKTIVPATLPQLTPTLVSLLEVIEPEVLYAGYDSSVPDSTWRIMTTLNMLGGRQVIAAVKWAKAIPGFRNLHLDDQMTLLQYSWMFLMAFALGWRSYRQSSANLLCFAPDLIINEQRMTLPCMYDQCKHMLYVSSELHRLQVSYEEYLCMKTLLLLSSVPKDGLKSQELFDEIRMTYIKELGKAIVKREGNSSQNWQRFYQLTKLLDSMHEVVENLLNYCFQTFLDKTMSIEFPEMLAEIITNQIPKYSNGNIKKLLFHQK

SMILES | Potency [1] | Potency [2] | Potency [3] | Potency [4] | Potency [5] | Potency [6] | Potency [7] | Potency [8] | Potency [9] | Potency [10] | Potency [11] | Potency [12] | Potency [13] | Potency [14] | Potency [15] | Potency [16] | Potency [17] | Potency [18]
[Cu+] | inactive | inactive | inactive | inactive | inactive | inactive | inactive | inactive | inactive | inactive | inactive | inactive | inactive | inactive | inactive |  |  | 
CN(C)C(=O)COC(=O)Cc1ccc(OC(=O)c2ccc(N=C(N)N)cc2)cc1 | inactive | inactive | inactive | inactive |  | inactive | inactive | inactive | inactive | inactive | inactive | inactive | inactive | inactive | inactive | inactive | inactive | inactive
Cc1cc(-n2nc3ccc(Cl)cc3n2)c(O)c(C(C)(C)C)c1 | inactive | inactive | inactive | inactive | inactive | inactive | inactive | inactive | inactive | inactive | inactive | inactive | inactive | inactive |  | inactive | inactive | inactive
S=C([S-])NCCNC(=S)[S-].S=C([S-])NCCNC(=S)[S-].[Mn+2].[Zn+2] | inactive | inactive | inactive | inactive | inactive | inactive | inactive |  | inactive | inactive | inactive | inactive | inactive |  | inactive | inactive | inactive | 
CNc1ccc([N+](=O)[O-])cc1 | inactive | inactive | 61.3 µM (active) | inactive | inactive | inactive | inactive | inactive |  | inactive | inactive | inactive | inactive | inactive | inactive |  |  | 
CC[N+](CC)(CC)CCOC(=O)C(C1CCCC1)C1CCCC1 | inactive | inactive | inactive | inactive | inactive | inactive | inactive | inactive | inactive | inactive |  |  | inactive | inactive | inactive | inactive |  | 
CC1(C)CCC[C@]2(C)[C@H]3CCO[C@]3(C)CC[C@@H]12 | inactive | inactive | inactive | inactive | inactive | inactive | inactive | inactive |  | inactive | inactive | inactive | inactive | inactive | inactive | inactive | inactive | 
COc1ccc2cc1Oc1ccc(cc1)C[C@H]1c3c(cc4c(c3Oc3cc5c(cc3OC)CCN(C)[C@@H]5C2)OCO4)CCN1C | inactive | inactive | 29.8 µM (active) | inactive | inactive | inactive | inactive | inactive | inactive | inactive | inactive | inactive | inactive | inactive | inactive |  | inactive | inactive
OCC(F)(F)F | inactive | inactive | inactive | inactive | inactive | inactive | inactive | inactive | inactive | inactive | inactive |  | inactive | inactive |  | inactive | inactive | inactive
Cc1ccc(C(C)C)cc2c(C)ccc1-2 | inactive | inactive | inactive | inactive | inactive | inactive | inactive | inactive | inactive | inactive | inactive | inactive | inactive | inactive | inactive | inactive | inactive | inactive
Clc1sc(Cl)c(Cl)c1Cl | inactive | inactive | inactive | inactive | inactive | inactive | inactive | inactive | inactive | inactive | inactive |  | inactive | inactive | inactive |  |  | 
Cc1c(C)c2c(c(C)c1OC(=O)c1cccnc1)CC[C@@](C)(CCC[C@H](C)CCC[C@H](C)CCCC(C)C)O2 | inactive | inactive | inactive | inactive | inactive | inactive | inactive | inactive | inactive | inactive | inactive | inactive |  | inactive | inactive | inactive |  | 
Clc1ccnc(Cl)n1 | inactive | inactive | inactive | inactive | inactive |  | inactive | inactive | inactive | inactive | inactive | inactive | inactive | inactive | inactive |  | inactive | inactive
CCCCCCCCCCCCCC[N+](C)(C)Cc1ccccc1 | inactive | 23.7 µM (active) and 69.6 µM (active) | 69.6 µM (active) | 62.1 µM (active) | inactive | inactive | inactive | inactive | inactive | inactive | inactive | inactive | inactive | inactive | inactive | inactive |  | 
Cc1ccc(C)cc1 | inactive | inactive | inactive | inactive |  |  | inactive | inactive | inactive | inactive | inactive | inactive | inactive | inactive | inactive | inactive | inactive | inactive
